Compound activity: PubChem, National Center for Advancing Translational Sciences (NCATS)
IL1B secr inh – blocks inflammasome-driven IL-1 beta release. THP-1 LPS/ATP IL-1B secretion, AlphaLISA, 16 h; hits give low values. 360,000 tested, 4.7% active. activity change, % at 57.5 µM; in the data active means activity change below about -50%; inconclusive means mostly about -30% to -49%; further: on the % scale 0 is the no-effect control and ±100 the full control effect
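THP-1 cells pretreated 1 hr with compounds (up to 57.5 uM final), then stimulated with LPS (250 ng/mL final) plus ATP (1.25 mM final); secreted IL-1B measured by AlphaLISA after 16 hr, decreased signal indicating inhibition.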
DT40 TDP1 no CPT – qHTS for Inhibitors of human tyrosyl-DNA phosphodiesterase 1 (TDP1): qHTS in cells in absence of CPT; DT40 Tdp1-/- hTDP1 cells, no CPT, ATP luminescence, 48 h; Potency, µM (highest dose often 46.2 µM), inactives show top-dose activity change, negative = growth inhibition, usual class: inhibitors; 420,000 tested, 15% active; further: potency means the concentration at half of the fitted maximal effect; on the % scale 0 is the no-effect control and ±100 the full control effect; nearly all actives have a fitted effect of over 55% in size
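Chicken DT40 Tdp1-/- cells stably complemented with human TDP1 were seeded at 400 cells/well with DMSO in place of 20 nM camptothecin. After compound pinning, cells grew at least 48 hr at 37 °C; viability read by CellTiter-Glo luminescence.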
TDP1 cell CPT – DT40-hTDP1 cell growth loss with CPT | chicken DT40 Tdp1-/-;hTDP1 cells + 20 nM CPT, ATP luminescence, 48 h | Potency, µM (doses to about 46.2 µM), for the others: at the top dose activity change, negative = growth inhibition, hits mostly inhibitors | AID 686979 | 420,000 tested, 12% active; further: potency means the concentration at half of the fitted maximal effect; on the % scale 0 is the no-effect control and ±100 the full control effect; nearly all actives have a fitted effect of over 55% in size
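Chicken DT40 Tdp1-/- cells complemented with human TDP1, 400 cells/well, exposed to compounds plus 20 nM camptothecin for at least 48 h at 37 C; viability read as ATP content by CellTiter-Glo luminescence.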
HepG2 viability – kills HepG2 cells in TGF-b inhibitor counter-screen; HepG2 CAGA-GFP viability, ATP luminescence, 18 h; Potency, µM (series often up to 46.1 µM), without a hit: at the highest dose activity change, negative = cytotoxicity, most hits filed as cytotoxic; 410,000 tested, 0.76% active; AID 588856; further: potency means the concentration at half of the fitted maximal effect
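HepG2 CAGA-GFP cells (1000/well, DMEM with 1% FBS) received compound, then TGF-beta at 500 pg/mL final, and were incubated 18 hours at 37 degrees C. Viability was read by CellTiter-Glo luminescence. Media-only wells were set as complete cell-killing and DMSO as no toxicity.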
TGFb inhibitor – TGF-b pathway inhibition. HepG2 CAGA-GFP TGF-b/SMAD3 reporter, GFP fluorescence, 18 h; TGF-beta stimulated, 500 pg/mL final. Potency, µM (top dose mostly 46.1 µM), for inactives: top-dose activity, negative = inhibition, most hits filed as inhibitors. 410,000 tested, 1.2% active. AID 588855; further: potency means the concentration at half of the fitted maximal effect; on the % scale 0 is the no-effect control and ±100 the full control effect; nearly all actives have a fitted effect of over 65% in size
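HEPG2 CAGA-GFP cells (1000/well, DMEM with 1% FBS) were pre-incubated 2 h at 37 degrees C, given compound by pin tool, then stimulated with TGF-beta at 500 pg/mL final for 18 h before per-cell GFP fluorescence imaging.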
ASM inhibitor – inhibitors of human secretory acid sphingomyelinase | P17405 | placental ASM, HMU-PC fluorogenic substrate, 60 min | Potency, µM (titrated, usually from 57.5 µM), for the others: at the top dose activity change, negative = inhibition, usual class: inhibitors | 340,000 tested, 0.006% active | AID 504937; further: potency means the concentration at half of the fitted maximal effect
Target sequence (P17405 47-631 limits assumed): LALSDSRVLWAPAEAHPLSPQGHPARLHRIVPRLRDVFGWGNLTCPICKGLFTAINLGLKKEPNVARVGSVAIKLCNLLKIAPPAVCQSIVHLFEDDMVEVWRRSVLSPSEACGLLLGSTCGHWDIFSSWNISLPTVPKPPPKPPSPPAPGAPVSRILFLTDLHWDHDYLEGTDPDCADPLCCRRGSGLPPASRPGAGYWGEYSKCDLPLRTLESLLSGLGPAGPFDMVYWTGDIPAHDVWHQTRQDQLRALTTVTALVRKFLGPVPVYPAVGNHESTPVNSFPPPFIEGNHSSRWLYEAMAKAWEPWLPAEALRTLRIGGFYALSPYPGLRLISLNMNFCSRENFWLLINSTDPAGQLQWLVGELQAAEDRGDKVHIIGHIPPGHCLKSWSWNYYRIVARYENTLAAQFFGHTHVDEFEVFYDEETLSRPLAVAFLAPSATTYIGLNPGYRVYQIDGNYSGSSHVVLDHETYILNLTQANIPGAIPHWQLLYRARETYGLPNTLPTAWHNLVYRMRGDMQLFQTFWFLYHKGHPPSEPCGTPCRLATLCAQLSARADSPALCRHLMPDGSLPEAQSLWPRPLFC
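HMU-PC0 cleavage (9 uM final) by human placental ASM, 60 min at 37 °C following 10 min compound exposure at RT; stopped at pH 10, fluorescence Ex 386/Em 447 nm.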
The depositor's hits bear a star; ? = inconclusive; · = not tested or not shown; ! = not confirmed by another sample. Hits are enriched below; roughly 19% of the tested compounds scored in any of these assays. Unless noted, the call rests on the fitted dose curve; in most records, active means well fitted curve in the direction sought with a large enough effect; inconclusive means small, poorly fitted or top-dose-only effect, or another doubt; inactive means no such curve, though single readings can be large; an effect the other way counts as inactive or inconclusive.

SMILES | IL1B secr inh | DT40 TDP1 no CPT | TDP1 cell CPT | HepG2 viability | TGFb inhibitor | ASM inhibitor
Cc1ccc(-n2c(=O)c3c(c4cc(C)ccc4n3C)n(CC(=O)c3ccc(Cl)cc3)c2=O)cc1 | · | -17% | -4% | -10% | -3% | ·
Cc1cc(C)cc(-n2c(SCC(=O)N3CCCCC3)nc3c([nH]c4ccccc43)c2=O)c1 | · | -8% | 2% | -2% | -3% | ·
Cc1cc(C)c(C)c(S(=O)(=O)N2CCN(c3ncnc4ccccc34)CC2)c1C | 9 | 8.2µM* | 10µM* | -37% | ? | 25%
COCCCNc1nc2c(c(=O)n(Cc3cccc(Br)c3)c(=O)n2C)n1C | 28 | ? | -30% | -13% | 0% | -16%
CCCCNC(=S)N/N=C/c1ccccc1F | -6 | 15µM* | ? | 15% | ? | -1%
Cc1cccc(N2CCN(C(=O)C3CCN(S(=O)(=O)N4CCOCC4)CC3)CC2C)c1 (stereo not drawn) | 22 | 21µM* | 18µM* | 4% | 2% | 3%
O=C(CCCn1c(=O)c2sccc2n(Cc2ccc(F)cc2)c1=O)NCc1ccco1 | 34 | 21µM* | 26µM* | 3% | -26% | 1%
CCCCn1c(-c2ccco2)nc2ccccc2c1=O | 10 | 16µM* | ? | -2% | -2% | 0%
C[C@H]1COc2cccc(N3CCN(Cc4ccccc4F)CC3)c2S(=O)(=O)N1 | 21 | ? | -11% | · | · | ·
COc1ccccc1CNC(=O)C(=O)NCC(c1ccc2c(c1)OCO2)N1CCOCC1 (stereo not drawn) | · | ? | ? | -7% | -21% | ·
O=C(c1ccc2c(=O)n3c(nc2c1)CCCCC3)N1CCN(C(c2ccccc2)c2ccccc2)CC1 | ? | ? | ? | 5% | ? | -8%
CC(NS(=O)(=O)c1ccccc1[N+](=O)[O-])c1ccccn1 (stereo not drawn) | · | ? | 2% | 5% | 3% | ·
Cc1cccc(N2CCN(C(=O)C3CCN(S(=O)(=O)c4cccc5cccnc45)CC3)CC2C)c1 (stereo not drawn) | -2 | 18µM* | 13µM* | 0% | 2% | -9%
COc1ccc2[nH]c3c(c2c1)CCN1C(=O)N([C@@H](C)C(=O)NC2CCN(Cc4ccccc4)CC2)C(=O)[C@]31C | -22 | 16µM* | 16µM* | -24% | ? | 6%
O=C(CCCn1c(=S)[nH]c2cc3c(cc2c1=O)OCO3)NCCc1ccccc1Cl | 0 | 2% | -7% | 3% | 10% | 1%
Cc1c(Cl)cccc1Nc1nn2c(=O)c3ccc(C(=O)NCCC4=CCCCC4)cc3nc2s1 | · | 4.6µM* | ? | -14% | -22% | ·
CNC(=O)c1c(I)c(C(=O)NCC(=O)Nc2c(I)c(C(=O)O)c(I)c(C(=O)NCCO)c2I)c(I)c(N(C)C(C)=O)c1I | 12 | 9% | -17% | -10% | -9% | 3%
Cc1cccc(N2CCN(C(=O)c3sc4nc5n(c(=O)c4c3C)CCC5)CC2C)c1 (stereo not drawn) | · | 13µM* | 16µM* | -10% | ? | ·
CCOC1=C2[C@H](c3cccs3)N(S(=O)(=O)c3ccc(C)cc3)C[C@H]2n2c(=O)n(-c3ccccc3)c(=O)n2C1 | 4 | 5% | 4% | -10% | -26% | ·
C=CCOc1ccc(/C=C/C(=O)OCC(=O)N2CCCc3ccccc32)cc1 | ? | -6% | -5% | 2% | 4% | -2%
COc1ccc(N=C2CCS(=O)(=O)c3sccc32)cc1 | -7 | ? | 9.2µM* | -24% | -14% | 0%
COc1ccc(C(=O)N2CCC3(CCN(Cc4cc(C(F)(F)F)cc(C(F)(F)F)c4)CC3)CC2)cc1 | · | ? | 23µM* | · | · | ·
CN(C)C(=O)CN1CCN(c2nc3nonc3nc2N2CCCCC2)CC1 | -17 | ? | -15% | -15% | 4% | 0%
Cc1cc(Cl)ccc1NS(=O)(=O)c1c(C)[nH]c(=O)[nH]c1=O | -1 | 1% | -6% | 4% | -7% | 0%
Cc1ccc(S(=O)(=O)Nc2ccc3c(c2)nc(CCN2CCCC2)n3C)cc1 | -76* | ? | ? | -7% | ? | 2%
SMILES | IL1B secr inh | DT40 TDP1 no CPT | TDP1 cell CPT | HepG2 viability | TGFb inhibitor | ASM inhibitor
Cc1ccc(C(O)Cn2nc(C)cc2C)cc1 (stereo not drawn) | 9 | ? | ? | 2% | -1% | 10%
Cc1cc(C)cc(NC(=O)CSc2c(C(C)C)cnc3c2c(=O)n(C)c(=O)n3C)c1 | · | ? | ? | 2% | -4% | ·
CN(CC(=O)Nc1ccccc1Br)C(=O)c1ccccc1OCc1ccccc1Cl | -82* | 18µM* | ? | -17% | 4% | -5%
CCc1ccc2c(c1)NC(=O)C2(C)Cc1ccc(F)cc1 (stereo not drawn) | 25 | ? | ? | -12% | ? | ·
Cc1ccc(Cl)cc1NC1=C/C(=N\S(=O)(=O)c2cccs2)c2ccccc2C1=O | -99* | 2.9µM* | 5.2µM* | 3.5µM*! | 4µM* | -7%
CC(C)c1ccc(Nc2ncnc3c2nc2n3CCCC2)cc1 | · | ? | ? | -36% | -34% | ·
CCn1c(=N)n(CC(O)COc2cccc(C)c2)c2ccccc21 (stereo not drawn) | ? | 9.2µM* | 15µM* | -44% | -4% | -2%
CC(O)(c1cccc(F)c1)c1nc(-c2cncnc2)cs1 (stereo not drawn) | 68 | -24% | ? | 7% | -15% | ·
CC1(C)COC(/C=C/c2ccc([N+](=O)[O-])cc2)=N1 | -102* | 16µM* | ? | -39% | ? | -1%
CCOC(=O)c1oc2c(c1C)-c1nn(Cc3cccc(Cl)c3)cc1CC2 | · | -25% | ? | -24% | · | ·
CSc1cc(-c2ccccc2)n(Cc2ccc(Cl)cc2Cl)c(=O)c1C#N | 29 | 23µM* | 18µM* | 2% | 32% | -5%
O=c1cc(N2CCCC2)c(-c2ccccc2)n[nH]1 | -6 | -10% | -9% | -18% | -11% | 1%
COc1ccc(N2CCN(CCCNC(=O)CN3C(=O)COc4ccccc43)CC2)cc1 | -19 | -4% | ? | -6% | -1% | 5%
CCCNC(=S)NC1CC2CCCC(C1)N2Cc1ccc(F)cc1 (stereo not drawn) | 1 | 18µM* | ? | -27% | 0% | 0%
